Measured values published in PubChem BioAssay (NCATS).
Values without a mark were called inactive. No rule for the calls is given here.

These compounds were tested on HIV-1 nucleocapsid protein NCp7 (binding to TG oligonucleotide) (assay: HIV Nucleocapsid (AID 346;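 also: potency is for inhibitors that block NC binding and lower polarization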)). Settings: HIV-1 NC / fluorescein-TGTGTGTG probe, fluorescence polarization.
Procedure, shortened: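 Fluorescence polarization readout: labelled TG4xF oligo (10 nM) with 100 nM nucleocapsid protein, high-salt (250mM NaCl) Hepes pH 7.5 buffer containing zinc and fresh reducing agents. Compounds added by pin tool; incubation 1 hr, room temperature.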
Potency is read from the fitted curve at half-maximal effect.

Question: How did the Potency turn out when `COc1ccc(CNc2ncnc3ccc(-c4ccccc4OC)cc23)c(OC)c1` was run?
Answer: > 20 µM

Question: `Cc1nc2cnc(N(C)C)nc2n(Cc2cccs2)c1=O` was tested. Which Potency did it give?
Answer: > 20 µM

Question: Which Potency does the source give for `c1cncc(CNc2nc(-c3cccnc3)nc3ccccc23)c1` here?
Answer: > 20 µM

Question: How did the Potency turn out when `O=C(Nc1ccccc1)N1CCC2(CCNCC2)CC1` was run?
Answer: > 20 µM

Question: With `COC(=O)N1CCC2(CC1)CN(c1cccc(-c3ccccc3)c1)C2` as the compound, how does the Potency read?
Answer: > 20 µM

Question: For `COc1ccc(Oc2ncc3nc(-c4ccc(F)cc4)c(=O)n(Cc4cccs4)c3n2)cc1`, which Potency is on record?
Answer: > 20 µM

Question: `Cc1cccc(CNc2ncncc2-c2ccccc2CN(C)C)c1` was tested. Which Potency did it give?
Answer: > 20 µM

Question: Which Potency does the source give for `N#Cc1cccc(-c2nc3cnc(N4CCNCC4)nc3n(C3CC3)c2=O)c1` here?
Answer: > 20 µM

Question: Which Potency does the source give for `CN1CCN(c2ncc3nc(-c4ccccc4)c(=O)n(-c4ccccc4)c3n2)CC1` here?
Answer: > 20 µM

Question: How did the Potency turn out when `CN(C)C(=O)c1ccc(-c2nc(N(C)C)c3ccccc3n2)cc1` was run?
Answer: > 20 µM

Question: How did the Potency turn out when `FC(F)(F)c1ccccc1-c1cncnc1NCc1ccccc1` was run?
Answer: > 20 µM

Question: How did the Potency turn out when `O=C(c1csnn1)N1CCC2(CC1)CCN(c1ccccn1)CC2` was run?
Answer: > 20 µM

Question: Which Potency does the source give for `COc1ccc2[nH]cc(CCNc3nc(-c4cccc(C#N)c4)nc4ccccc34)c2c1` here?
Answer: > 20 µM

Question: Which Potency does the source give for `COC(=O)N1CCC2(CCN(Cc3cc(C(F)(F)F)cc(C(F)(F)F)c3)CC2)CC1` here?
Answer: > 20 µM

Question: With `COc1cccc(Cn2c(=O)c(C)nc3cnc(Nc4ccccc4)nc32)c1` as the compound, how does the Potency read?
Answer: > 4 µM
